PubChem BioAssay (NCI)
Compounds without any hit were thinned out: in the full panel of roughly 83,000, 20% have a hit.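 Step 1: grow cells in 96-well plates. Step 2: add test compound at a single concentration. Step 3: incubate 48 h. Step 4: record percent growth.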 The source made the active and inactive calls. How the source made its calls: active means growth percent below 10; inactive means the rest.

Assays:
Experiment in all cases: NCI-60 one-dose screen, 48 h (100 = growth as untreated, 0 = no growth, -100 = all killed)
Conditions in all cases: 10 µM unless noted
NCI-H23 lung = tested on: NCI-H23 lung
NCI-H226 lung = tested on: NCI-H226 lung
NCI-H322M lung = tested on: NCI-H322M lung
HOP-62 NSCLC = tested on: HOP-62 NSCLC
NCI-H460 lung = tested on: NCI-H460 lung
HOP-92 NSCLC = tested on: HOP-92 NSCLC
NCI-H522 lung = tested on: NCI-H522 lung
A549/ATCC NSCLC = tested on: A549/ATCC NSCLC
786-0 renal = tested on: 786-0 renal
COLO 205 colon = tested on: COLO 205 colon

Measured: growth

COc1ccc(/C(=N/O)c2cc(F)c(F)c(OC)c2F)cc1O
inactive: NCI-H23 lung 39.2% | NCI-H226 lung 85.7% | NCI-H322M lung 46% | HOP-62 NSCLC 21.5% | HOP-92 NSCLC 50.8% | A549/ATCC NSCLC 42% | 786-0 renal 45% | COLO 205 colon 62.1%
active: NCI-H460 lung 9.72% | NCI-H522 lung -56.7%

COc1ccc(-c2nc(-c3ccccc3)c(-c3ccccc3)n2C2CC2)cc1OC1CCCCC1
inactive: NCI-H23 lung 72.6% | NCI-H226 lung 94% | NCI-H322M lung 80.4% | HOP-62 NSCLC 85% | NCI-H460 lung 30.9% | HOP-92 NSCLC 90.2% | NCI-H522 lung 64.2% | A549/ATCC NSCLC 53.3% | 786-0 renal 74% | COLO 205 colon 79.9%

Cc1ccc(Nc2ncnc3c2sc2ncccc23)cc1
inactive: NCI-H23 lung 101% | NCI-H226 lung 91.7% | NCI-H322M lung 95.9% | HOP-62 NSCLC 103% | NCI-H460 lung 97.6% | HOP-92 NSCLC 106% | NCI-H522 lung 106% | A549/ATCC NSCLC 98.2% | 786-0 renal 101% | COLO 205 colon 107%

Cc1ccc(S(=O)(=O)NCCCNc2nccc(-c3c(-c4ccccc4)nc4sccn34)n2)cc1
inactive: NCI-H23 lung 76.2% | NCI-H226 lung 49.4% | NCI-H322M lung 78.4% | HOP-62 NSCLC 124% | NCI-H460 lung 52% | HOP-92 NSCLC 93.8% | NCI-H522 lung 54.1% | A549/ATCC NSCLC 58.4% | 786-0 renal 38.7% | COLO 205 colon 46.6%

Cc1ccc(C(=O)c2sc3nc4c(cc3c2N)CCCC4)c(C)c1
active: NCI-H522 lung -0.883% | COLO 205 colon 3.68%
inactive: NCI-H23 lung 35.1% | NCI-H226 lung 60.1% | NCI-H322M lung 29.5% | HOP-62 NSCLC 39.6% | NCI-H460 lung 14% | HOP-92 NSCLC 27.4% | A549/ATCC NSCLC 19.2% | 786-0 renal 35.2%

CCCC(C(=O)OCC)C(C)OC(=O)OCC (stereo not given)
inactive: NCI-H23 lung 100% | NCI-H226 lung 101% | NCI-H322M lung 100% | HOP-62 NSCLC 93.3% | NCI-H460 lung 113% | HOP-92 NSCLC 90.2% | NCI-H522 lung 86.1% | A549/ATCC NSCLC 104% | 786-0 renal 99.5% | COLO 205 colon 103%

O=C(O)c1ccc(-n2cc(CNc3ccc(C(F)(F)F)cc3)c(-c3ccccc3)n2)cc1
inactive: NCI-H23 lung 91.6% | NCI-H226 lung 104% | NCI-H322M lung 101% | HOP-62 NSCLC 90.5% | NCI-H460 lung 94.3% | HOP-92 NSCLC 83.8% | NCI-H522 lung 94.3% | A549/ATCC NSCLC 72.5% | 786-0 renal 99.1% | COLO 205 colon 107%

COc1ccc(/C=C\c2cc(OC)c(OC)c(OC)c2)c(NS(=O)(=O)c2ccc(C(C)(C)C)cc2)c1O
inactive: NCI-H23 lung 23.5% | NCI-H226 lung 44.9% | NCI-H322M lung 64% | HOP-62 NSCLC 81.9% | HOP-92 NSCLC 10.8% | A549/ATCC NSCLC 27.4% | 786-0 renal 24.4%
active: NCI-H460 lung 8.21% | NCI-H522 lung -7.56% | COLO 205 colon 1.63%

Cc1c(C2=NNC(c3ccc4c(c3)OCO4)C2)[n+]([O-])c2ccccc2[n+]1[O-] (stereo not given)
inactive: NCI-H23 lung 93.8% | NCI-H226 lung 102% | NCI-H322M lung 161% | HOP-62 NSCLC 92.1% | NCI-H460 lung 111% | HOP-92 NSCLC 83.6% | NCI-H522 lung 95.9% | A549/ATCC NSCLC 109% | 786-0 renal 106% | COLO 205 colon 101%

CCN1C(=O)N(CC)C2Nn3c(s/c(=C4\C(=O)N(C5CCCC5)c5ccccc54)c3=O)=NC21 (stereo not given)
inactive: NCI-H23 lung 53.9% | NCI-H226 lung 91.8% | NCI-H322M lung 94.8% | HOP-62 NSCLC 50% | NCI-H460 lung 43.9% | HOP-92 NSCLC 67.4% | NCI-H522 lung 28% | A549/ATCC NSCLC 54.4% | 786-0 renal 63.6% | COLO 205 colon 26.2%

COc1cc(-n2nc(C(=O)Nc3ccc(C(=O)O)cc3)nc2-c2ccccc2)cc(OC)c1OC
inactive: NCI-H23 lung 97.4% | NCI-H226 lung 103% | NCI-H322M lung 24.5% | HOP-62 NSCLC 85.1% | NCI-H460 lung 115% | HOP-92 NSCLC 83.5% | NCI-H522 lung 55.9% | A549/ATCC NSCLC 74.7% | 786-0 renal 92.1% | COLO 205 colon 104%

COc1ccc(-n2c(C)cc(-c3ccccc3)c2C)cc1
inactive: NCI-H23 lung 33.9% | NCI-H226 lung 57.3% | NCI-H322M lung 93.5% | HOP-62 NSCLC 82.4% | NCI-H460 lung 46.8% | HOP-92 NSCLC 24.6% | NCI-H522 lung 29.5% | A549/ATCC NSCLC 40.7% | 786-0 renal 35% | COLO 205 colon 39.4%

COc1cc(-c2csc(NC(=O)Nc3ccc(Cl)cc3Cl)n2)cc(OC)c1OC
inactive: NCI-H23 lung 42.7% | NCI-H226 lung 43.8% | NCI-H322M lung 30.8% | HOP-62 NSCLC 38.7% | NCI-H460 lung 10.3% | HOP-92 NSCLC 44% | NCI-H522 lung 21.4% | A549/ATCC NSCLC 25.5% | 786-0 renal 33% | COLO 205 colon 36.5%

COC(=O)c1ccc(C)cc1
inactive: NCI-H23 lung 97.5% | NCI-H226 lung 106% | NCI-H322M lung 113% | HOP-62 NSCLC 107% | NCI-H460 lung 106% | HOP-92 NSCLC 100% | NCI-H522 lung 97.5% | A549/ATCC NSCLC 103% | 786-0 renal 103% | COLO 205 colon 106%

COc1ccc(OC)c(NC(=O)c2cc(S(=O)(=O)N3CCc4ccccc43)ccc2OC)c1
inactive: NCI-H23 lung 86.7% | NCI-H226 lung 92.1% | NCI-H322M lung 109% | HOP-62 NSCLC 100% | NCI-H460 lung 108% | HOP-92 NSCLC 74.5% | NCI-H522 lung 78.6% | A549/ATCC NSCLC 78.9% | 786-0 renal 89.8% | COLO 205 colon 87.5%

COc1ccc(NC(=O)CSc2nc3ccccc3c(=O)n2Cc2cc(OC)c(OC)c(OC)c2)cc1
inactive: NCI-H23 lung 92.5% | NCI-H226 lung 88.3% | NCI-H322M lung 94.5% | HOP-62 NSCLC 91.4% | NCI-H460 lung 101% | HOP-92 NSCLC 58.8% | NCI-H522 lung 66.7% | A549/ATCC NSCLC 99.3% | 786-0 renal 92.5% | COLO 205 colon 107%

O=C(/C=C/CN1CCOCC1)Nc1cc2c(Nc3ccc(F)c(Cl)c3F)ncnc2cc1OCCOC(F)F
inactive: NCI-H23 lung 69.2% | NCI-H226 lung 70% | HOP-62 NSCLC 51.2% | NCI-H460 lung 49.4% | A549/ATCC NSCLC 40.5% | 786-0 renal 38.9% | COLO 205 colon 71.9%
active: NCI-H322M lung 8.76% | HOP-92 NSCLC -8.94% | NCI-H522 lung 8.53%

O=S(=O)(NCCNc1nccc(-c2c(-c3ccccc3)nc3sccn23)n1)c1ccc(O)cc1
inactive: NCI-H23 lung 50.3% | NCI-H226 lung 46% | NCI-H322M lung 58.2% | HOP-62 NSCLC 58.9% | NCI-H460 lung 21.4% | HOP-92 NSCLC 61.3% | NCI-H522 lung 65.4% | A549/ATCC NSCLC 32.2% | 786-0 renal 64.1% | COLO 205 colon 28.5%

Cc1ccc2c(c1)ncn2-c1ncnc2c1CC(C)c1ccccc1N2C (stereo not given)
active: NCI-H460 lung 3.26% | NCI-H522 lung -22.8% | COLO 205 colon -33.4%
inactive: NCI-H23 lung 24% | NCI-H226 lung 54.2% | NCI-H322M lung 61.3% | HOP-62 NSCLC 33.9% | HOP-92 NSCLC 24% | A549/ATCC NSCLC 23.5% | 786-0 renal 24.9%

Cc1ccc(OCCn2c(C)nn(-c3ccc(Cl)cc3)c2=O)cc1
inactive: NCI-H23 lung 94.7% | NCI-H226 lung 108% | NCI-H322M lung 108% | HOP-62 NSCLC 103% | NCI-H460 lung 106% | HOP-92 NSCLC 84.1% | NCI-H522 lung 106% | A549/ATCC NSCLC 100% | 786-0 renal 100% | COLO 205 colon 115%

CCC1CCc2nc3sc(C(=O)Nc4cccc(C)c4)c(N)c3cc2C1 (stereo not given)
inactive: NCI-H23 lung 101% | NCI-H226 lung 96% | NCI-H322M lung 94.8% | HOP-62 NSCLC 87% | NCI-H460 lung 88.1% | HOP-92 NSCLC 55.2% | NCI-H522 lung 71.5% | A549/ATCC NSCLC 77.3% | 786-0 renal 94.9% | COLO 205 colon 93%
